# Measured values published in PubChem BioAssay (Tox21).
# Results filed as inconclusive are left out. Entries that show only a call come without a potency. Unmarked numbers belong to inactive results. Activity calls are given as the source filed them. The call rests on the fitted dose curve; in most records, active means well fitted activation curve with a large enough effect in the signal ratio in the repeat runs (not every such curve was filed as active); inconclusive means weak or mixed curves, or effect the other way; inactive means no such curve, though single readings can be large or run the other way; the % refers to the signal ratio.
# Biological target: Peroxisome proliferator-activated receptor gamma (Homo sapiens) (UniProt P37231)
# Experiment: qHTS assay to identify small molecule agonists of the peroxisome proliferator-activated receptor gamma (PPARg) signaling pathway (AID 743094)
# Settings: HEK293H PPARg-UAS-bla, beta-lactamase FRET ratio, 17 h; series mostly up to 57 µM
# Source text: U.S. Tox21 Program National Center for Advancing Translational Sciences [NCATS] NIH Chemical Genomics Center [NCGC] U.S. Environmental Protection Agency [EPA] National Institutes of Environmental Health Sciences [NIEHS] National Toxicology Program [NTP] U.S. Food and Drug Administration [FDA] Tox21 Assay Overview: The peroxisome proliferator-activated receptors (PPARs) are lipid-activated transcription factors of the nuclear receptor superfamily with three distinct subtypes namely PPAR alpha, PPAR delta (also called PPAR beta) and PPAR gamma (PPARg). All these subtypes heterodimerize with Retinoid X receptor (RXR) and these heterodimers regulate transcription of various genes. PPAR-gamma receptor (glitazone receptor) is involved in the regulation of glucose and lipid metabolism. To identify the compounds that activate PPAR-gamma signaling, GeneBLAzer PPAR gamma UAS-bla HEK293H cell line (Invitrogen, Carlsbad, CA, USA) containing a beta-lactamase reporter gene under control of the control of an upstream activator sequence (UAS) stably integrated into HEK293H cells was used to screen Tox21 compound library.
# Tox21 Assay Protocol Summary: PPARg-bla cells were dispensed at 3000 cells/6uL/well in 1536-well black wall/clear bottom plates using a Multidrop Combi (Thermo Fisher Scientific, Waltham, MA) dispenser. After the assay plates were incubated at 37C and 5% CO2 for 5 h, 23 nL of compounds dissolved in DMSO, positive controls or DMSO only was transferred to the assay plate by a Pintool station (Kalypsys, San Diego, CA). The assay plates were incubated at 37C for 17 h. After 1 uL of LiveBLAzerTM B/G FRET substrate was added using a Bioraptr Flying Reagent Dispenser (FRD) workstation (Beckman Coulter, Indianapolis, IN, USA), the plates were incubated at room temperature for 1 h, and fluorescence intensity was measured by an Envision plate reader (PerkinElmer, Shelton, CT).
# Peroxisome proliferator-activated receptor gamma (Homo sapiens), sequence (P37231 whole entry, looked up): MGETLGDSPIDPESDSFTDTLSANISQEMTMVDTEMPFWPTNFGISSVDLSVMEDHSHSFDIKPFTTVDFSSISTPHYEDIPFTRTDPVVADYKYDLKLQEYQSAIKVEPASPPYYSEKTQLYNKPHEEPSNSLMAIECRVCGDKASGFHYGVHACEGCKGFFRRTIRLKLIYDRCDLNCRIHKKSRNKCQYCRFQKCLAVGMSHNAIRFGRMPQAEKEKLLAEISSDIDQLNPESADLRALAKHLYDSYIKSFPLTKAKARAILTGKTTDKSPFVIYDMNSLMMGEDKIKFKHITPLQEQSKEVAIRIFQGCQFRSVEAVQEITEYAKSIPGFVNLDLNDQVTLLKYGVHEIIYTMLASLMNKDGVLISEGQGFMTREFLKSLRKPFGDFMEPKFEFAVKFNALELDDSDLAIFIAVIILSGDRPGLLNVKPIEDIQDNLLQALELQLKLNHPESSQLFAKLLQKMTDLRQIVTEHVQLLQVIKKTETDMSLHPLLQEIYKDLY
SMILES,Potency,activation
CCCCOCC(C)O (stereo not given),inactive,
NCc1ccc(S(N)(=O)=O)cc1,inactive,
CCC[C@@H]1C[C@@H](C(=O)N[C@@H]([C@H]2O[C@H](SC)[C@H](O)[C@@H](O)[C@H]2O)[C@@H](C)O)N(C)C1,inactive,
CC(N)CCCC(C)(C)O (stereo not given),inactive,
CC(C)(C)NC[C@H](O)COc1cccc2c1CCCC2=O,inactive,
CC1(C)CC(OC(=O)CCCCCCCCC(=O)OC2CC(C)(C)NC(C)(C)C2)CC(C)(C)N1,inactive,
Cc1c(Cl)cccc1Cl,inactive,
c1ccc(B(c2ccccc2)c2ccccc2)cc1,inactive,
COP(=O)(O)OP(=O)(O)OC,inactive,
CC(=O)CCc1ccc(OC(C)=O)cc1,inactive,
Nc1nc(-c2ccccc2)c(Br)c(=O)[nH]1,inactive,
CC(C)=CCC/C(C)=C/COC=O,inactive,
CCCCOCCOC(=O)COc1ccc(Cl)cc1Cl,inactive,
C=CCCCCCCCCC(=O)OCCCC,inactive,
CC1=NN(c2ccc(S(=O)(=O)O)cc2)C(=O)C1,inactive,
ONc1ccccc1,inactive,
CCCCCCCCCCCCCCC(=O)NC(CO)CCCCCCCCCCCCCC (stereo not given),inactive,
CC1CC(=O)CC(C)(C)C1 (stereo not given),inactive,
CCC(C)C(C)=O (stereo not given),inactive,
O=C1c2ccccc2C(=O)c2cc(Cl)ccc21,,0.384% [at 7.08 µM]

SMILES,Potency,activation
COc1cc2c(cc1OC)C(=O)C(CC1CCN(Cc3ccccc3)CC1)C2 (stereo not given),inactive,
CCCCOC(=O)C(C)O (stereo not given),inactive,
c1ccc2cnccc2c1,inactive,
OCCN1CCOCC1,inactive,
CC(C)=CCC[C@@](C)(O)[C@H]1CC=C(C)CC1,inactive,
O=C(Cl)c1ccccc1[N+](=O)[O-],inactive,
COC(=O)c1cc(Cl)cc(Cl)c1,inactive,
C=CCCCC,inactive,
Cc1ccccc1C(N)=O,inactive,
Cc1ccnc(N)c1,inactive,
CN(C)CCCO[C@@H]1[C@H]2OC(C)(C)O[C@H]2O[C@@H]1C(O)CO (stereo not given in full),inactive,
O=C(O)CSCC(=O)NC1CCSC1=O (stereo not given),inactive,
COC(=O)c1ccccc1C(=O)O,inactive,
CC(=O)Nc1ccc(OC(=O)c2ccccc2OC(C)=O)cc1,inactive,
C=CCN1C[C@H](C(=O)N(CCCN(C)C)C(=O)NCC)C[C@@H]2c3cccc4[nH]cc(c34)C[C@H]21,inactive,
CC(=O)OCC(=O)Nc1cc(C#N)cc(NC(=O)COC(C)=O)c1Cl,inactive,
O=C(CN1CCNCC1)NC1CCCCC1,inactive,
C=C(C)C1CC=C(C)C(=O)C1 (stereo not given),inactive,
CCOC(CN1CCN(CC(C)C(=O)c2ccccc2)CC1)c1ccccc1 (stereo not given),inactive,
Nc1nnnn1-c1ccccc1,inactive,
